# Most compounds without a hit are left out; they make up all but 3.9% or so of the library.
# HIF-2a inh: HIF-2a reporter inhibitors, primary screen, luminescence, 786-0 RCC cells; 786-0 RCC cells HIF-2a reporter, luciferase luminescence, overnight; inhibition, % at 18.8 µM; actives 0.72% (n = 360,000); AID 624352, 2012;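 active means inhibition of the luminescence signal of 40% or more relative to plate controls, in a single-dose primary screen at 18.75 µM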
# TROY signal inh: inhibitors of TROY-driven NF-kB signaling, primary screen, Q293 LMP1-TROYcd cells, NF-kB luciferase, uHTS; Q293 LMP1-TROYcd NF-kB luciferase reporter, 4 h; inhibition, % at 10 µM; actives 0.98% (n = 360,000); AID 1347056, 2019;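 active means compounds whose plate-normalised and pattern-corrected inhibition of the luciferase reporter signal at the single screening dose is 50% or more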
# Peg3 prom inh: Peg3 promoter-driven luciferase inhibitors, primary screen, cell-based, HeLa, luciferase luminescence | actives 1.7% (n = 360,000) | HeLa PEG-Prom luciferase reporter, overnight | inhibition, % at 20 µM;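 active means inhibition of at least 50% at 20 µM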
# CF NFkB inh: inhibitors of PAF-induced NF-kB signaling, primary screen, cell-based, GFP fluorescence, uHTS; AID 588850, 2011; inhibition, % at 5 µM; KKLEB NF-kB-GFP reporter, GFP fluorescence overnight; actives 0.86% (n = 360,000);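 active means at least 50% inhibition at 5 µM, scaled per plate between neutral and stimulator controls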;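 further: PAF is a Pseudomonas aeruginosa culture filtrate used as stimulus; plate controls were PAF-stimulated DMSO wells for no effect and unstimulated DMSO wells for full effect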
# TWEAK Fn14 block: inhibitors of TWEAK-Fn14 signaling, primary screen, luciferase reporter cells, uHTS | actives 2% (n = 360,000) | TWEAK-stimulated Fn14 reporter cells, luciferase luminescence, 8 h | AID 1159606, 2016 | inhibition, % at 10 µM; in the data active means inhibition above about 50%
# KKLEB cytotox: cytotoxicity in KKLEB CF airway cells, primary screen, cytotoxicity control for CF NF-kB inhibitor project, cell-based, uHTS, fluorescence assay plates | activity change (cytotoxicity), % at 5 µM | actives 0.36% (n = 360,000) | KKLEB CF airway cells viability, ATPlite luminescence, overnight; active compounds read low; cells stimulated with P. aeruginosa culture filtrate;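 active means corrected activity change at or below -50% at 5 µM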
# * hit, by the source's call; x = not tested or not shown.
SMILES,HIF-2a inh,TROY signal inh,Peg3 prom inh,CF NFkB inh,TWEAK Fn14 block,KKLEB cytotox
COC(=O)CCn1c(C)cc(C(=O)COc2ccccc2C(N)=O)c1C,13,23,3,1,53*,4
CN(CCc1ccccc1)C(=O)c1ccc(NC(=O)Cc2ccc(NC(=O)C3CCCN(C(=O)CCc4ccccc4)C3)cc2)cc1 (configuration not stated),-10,23,-10,-8,58*,15
COCCNC(=O)C1C(=O)Nc2ccccc2C(=O)N1C1CCCC1 (configuration not stated),5,x,x,x,x,x
Cc1nc2sc(C(c3ccccc3)N3CCN(C(=O)c4ccco4)CC3)c(O)n2n1 (configuration not stated),-7,-4,10,-22,2,7
COc1cccc(CN2CCC2(C)C(=O)Nc2cccc(Oc3ccccc3)c2)c1F (configuration not stated),3,4,52*,-4,9,-3
COc1ccc(C(=O)N/N=C/c2c(C)[nH]c(=O)[nH]c2=O)cc1,13,3,17,-14,8,18
C=CCn1c(C)cc(C(=O)CSc2nc3ccccc3[nH]2)c1C,-47,25,-65,3,80*,1
CCn1c(CCl)nc2cc(S(=O)(=O)N3CCOCC3)ccc21,13,-8,71*,8,-4,1
O=C(Cn1cnc2ccccc2c1=O)NCC(=O)N1CCOCC1,12,11,-9,6,-10,6
COc1cc2c(cc1OC)C(c1ccc(-c3ccccc3Cl)o1)=NCC2,-16,12,-93,5,38,-21
CCOC(=O)Cc1csc(NS(=O)(=O)c2cccc([N+](=O)[O-])c2)n1,17,8,6,8,6,-10
COC(=O)C1=C(C)N(C)C(=S)N(C)C1c1ccc(OC)cc1 (configuration not stated),12,-2,12,-9,-16,6
O=C(CCS(=O)(=O)c1ccc(Cl)cc1)Nc1nccs1,-17,57*,-30,5,5,4
COc1ccc(CCNc2ncnc3[nH]ncc23)cc1OC,1,7,21,19,26,-5
CC(=O)Oc1c(C)cc(Cl)cc1C(=O)Nc1ccc([N+](=O)[O-])cc1Cl,-157,45,-13,63*,88*,-78*
COC(=O)c1c(NC(=O)c2ccc(C(=O)c3ccccc3)cc2)sc2c1CC(C)(C)NC2(C)C,7,0,94*,13,-38,-21
CC(=O)N1N=C(c2ccco2)CC1c1ccco1 (configuration not stated),22,12,19,-2,-1,1
O=C(CN1C(=O)S/C(=C/c2cccnc2)C1=O)N1CCOCC1,13,-83,15,5,-28,-6
N/C(=N\OC(=O)c1ccc2ccccc2c1)c1ccccc1Cl,-300,-42,81*,37,-148,-9
CCN(CC)CCCCN1c2ccccc2Sc2ccccc21,3,-31,14,13,-1,-11
CN(C)CCCN1c2ccc(O)cc2Sc2ccc(Cl)cc21,-6,-10,42,0,14,6
CC(=O)c1cccc(CN2CCCC(CCC(=O)NCc3ccccc3F)C2)c1 (configuration not stated),12,-2,8,-16,6,3
